Measured values published in PubChem BioAssay (NCI).
This is part of a sample that, as a whole, favours compounds with a hit. Of some 83,000 tested, about 20% had one in any assay.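 Negative percent growth values reflect cell death: -40 means 40% of the cells present at the start died, and -100 means all died.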 Values without a mark were called inactive. Activity calls are given as the source filed them. How the source made its calls: active means growth percent below 10; inactive means the rest.

Key:
Test in all cases: NCI-60 one-dose screen, 48 h (100 = growth as untreated, 0 = no growth, -100 = all killed)
Settings in all cases: 10 µM unless noted
[1] = test system: NCI-H23 lung
[2] = test system: NCI-H226 lung
[3] = test system: NCI-H322M lung
[4] = test system: NCI-H460 lung
[5] = test system: HOP-92 NSCLC
[6] = test system: NCI-H522 lung
[7] = test system: A549/ATCC NSCLC
[8] = test system: 786-0 renal
[9] = test system: COLO 205 colon
[10] = test system: HOP-62 NSCLC

| Compound | growth [1] | growth [2] | growth [3] | growth [4] | growth [5] | growth [6] | growth [7] | growth [8] | growth [9] | growth [10] |
| --- | --- | --- | --- | --- | --- | --- | --- | --- | --- | --- |
| Cc1ccc(C(=O)C2=C(O)C(=O)N(Cc3cccnc3)C2c2ccccc2F)o1 (centres undefined) | 97.9% | 96.5% | 108% | 107% | 83.9% | 106% | 87.3% | 86.2% | 108% |  |
| COc1ccc2[nH]c(O)c(C(=Nc3ccc(N(C)C(=O)CN4CCN(C)CC4)cc3)c3ccccc3)c2c1 | 21.2% | 29% | 61.1% | 15.3% | 12.7% | 67.2% | 24.2% | 42.4% | -6.6% (active) |  |
| O=c1ccn2nc3ccccc3c2[nH]1 | 94.6% | 91.3% | 97.8% | 109% | 71.2% | 91.9% | 116% | 99.2% | 124% |  |
| Cc1ccc2nc(NC(=O)CSc3nc(Nc4ccc([N+](=O)[O-])cc4)c(C#N)c(-c4ccccc4)n3)sc2c1 | 99.6% | 98.7% | 92.6% |  | 90.9% |  | 93.8% | 101% | 108% | 95.6% |
| CC(C)(C)CC(C)(C)Nc1c(-c2ccncc2)nc2cnccn12 | 99.2% | 90.3% | 103% | 105% | 87.1% | 87.1% | 96.4% | 96.6% | 101% |  |
| COc1cc2nc(Cl)nc(Nc3ccc(S(=O)(=O)Nc4nccs4)cc3)c2cc1OC | 101% | 91.9% | 102% |  | 118% |  | 102% | 101% | 110% | 92% |
| N#Cc1c(-c2cccc(Cl)c2)cc(-c2cccc(F)c2)[nH]c1=O | 96.3% | 95.1% | 90.8% | 95.9% | 55.3% | 85% | 84.5% | 90.3% | 109% |  |
| Cc1cc(NCCCCNc2ccnc3cc(Cl)ccc23)nc(Nc2ccc(C(=O)N3CCCCC3)cc2)n1 | 41.3% | 98.6% | 22.9% | 6.46% (active) | 63.6% | -42.2% (active) | 13.1% | -87.6% (active) | -67.8% (active) |  |
| O=[N+]([O-])c1ccc(C2CC(c3ccccc3)=Nc3ccccc3S2)cc1 (centres undefined) | 94.4% | 118% | 107% | 101% | 81% | 94.6% | 105% | 105% | 118% |  |
| CCOC(=O)c1c2c(n3ccc(NC(=O)OC(C)(C)C)cc13)C(=O)c1ncccc1C2=O | -77.5% (active) | -63.7% (active) | -19.5% (active) | -82.6% (active) | -10.3% (active) | -56.1% (active) | -57.3% (active) | -49.3% (active) | -54.6% (active) |  |
| COc1ccc2occ(C3=C(c4c[nH]c5ccccc45)C(=O)N(O)C3=O)c2c1 |  | 78.7% | 93.7% | 95.4% | 87.8% | 58.1% | 93.6% | 91.3% | 98.5% | 86.3% |
| COc1ccc2[nH]c(O)c(/C=c3/cc4c(c(-c5cc(OC)c(OC)c(OC)c5)n3)=Nc3ccccc3-4)c2c1 | 50.7% | 67.1% | 92.6% | 71.6% | 39.8% | 50.4% | 72.5% | 67.1% | 59.4% |  |
| Cc1cc(Cl)nc(NCc2cc(Nc3ccnc4cc(Cl)ccc34)ccc2F)n1 | 41.5% | 64.2% | 79.6% | 34.8% | 40.4% | 45.1% | 58.5% | 76% | 75.8% |  |
| C=C(C)[C@@H]1CC[C@]2(C(=O)NC3CCCCC3)CC[C@]3(C)[C@H](CC[C@@H]4[C@@]5(C)CCCNC(C)(C)[C@@H]5CC[C@]43C)[C@@H]12 | 76.7% | 63% | 65.7% | -56.5% (active) | 62.3% | 60% | 41.2% | 62.7% | -63.1% (active) |  |
